Test results reported in PubChem BioAssay (NCI).
Values joined by “and” are separate entries in the source; they are usually repeats but may differ in a detail not shown here. Equal values may be shown once. This is part of a sample that, as a whole, favours compounds with a hit. Of some 83,000 tested, about 20% had one in any assay.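 Assay: single dose, 48 h. Readout: percent growth (0 = no net growth; negative = cell death). Active: <10.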 Active and inactive are the calls of the source.

Tests used:
Test in all cases: NCI-60 one-dose screen, 48 h (100 = growth as untreated, 0 = no growth, -100 = all killed)
Conditions in all cases: 10 µM unless noted
SK-MEL-2 melanoma = test system: SK-MEL-2 melanoma
SN12C renal = test system: SN12C renal
UO-31 renal = test system: UO-31 renal
TK-10 renal = test system: TK-10 renal
ACHN renal = test system: ACHN renal
CAKI-1 renal = test system: CAKI-1 renal
A498 renal = test system: A498 renal
CCRF-CEM leukemia = test system: CCRF-CEM leukemia
MOLT-4 leukemia = test system: MOLT-4 leukemia
SR leukemia = test system: SR leukemia
RPMI-8226 leukemia = test system: RPMI-8226 leukemia
OVCAR-8 ovarian = test system: OVCAR-8 ovarian
OVCAR-5 ovarian = test system: OVCAR-5 ovarian
OVCAR-4 ovarian = test system: OVCAR-4 ovarian
SK-OV-3 ovarian = test system: SK-OV-3 ovarian
IGROV1 ovarian = test system: IGROV1 ovarian
HS 578T breast = test system: HS 578T breast
NCI/ADR-RES ovarian = test system: NCI/ADR-RES ovarian
OVCAR-3 ovarian = test system: OVCAR-3 ovarian

Measured: growth

O=C(Nc1ccc(F)cc1)ON=C1CCCCC1
inactive: SK-MEL-2 melanoma 102% [100 µM] | SN12C renal 100% [100 µM] | UO-31 renal 92.2% [100 µM] | TK-10 renal 101% [100 µM] | ACHN renal 97.9% [100 µM] | CAKI-1 renal 79.3% [100 µM] | A498 renal 95.2% [100 µM] | CCRF-CEM leukemia 97.2% [100 µM] | MOLT-4 leukemia 95.3% [100 µM] | SR leukemia 84.9% [100 µM] | RPMI-8226 leukemia 93.9% [100 µM] | OVCAR-8 ovarian 106% [100 µM] | OVCAR-5 ovarian 97.9% [100 µM] | OVCAR-4 ovarian 99.1% [100 µM] | SK-OV-3 ovarian 129% [100 µM] | IGROV1 ovarian 102% [100 µM] | HS 578T breast 99% [100 µM] | NCI/ADR-RES ovarian 105% [100 µM]

CCOC(=O)/C=C/c1ccc([N+](=O)[O-])o1
active: ACHN renal 9.88% | CAKI-1 renal 9% | CCRF-CEM leukemia 7.26% | MOLT-4 leukemia -3.02%
inactive: SK-MEL-2 melanoma 85.3% | SN12C renal 85.5% | UO-31 renal 38.5% | TK-10 renal 40.7% | A498 renal 102% | SR leukemia 16.2% | RPMI-8226 leukemia 74.7% | OVCAR-8 ovarian 11.4% | OVCAR-4 ovarian 97.4% | SK-OV-3 ovarian 106% | IGROV1 ovarian 77.5% | OVCAR-3 ovarian 17.1% | HS 578T breast 98.1% | NCI/ADR-RES ovarian 50.6%

CC(C)c1ccc2nc3ccc(C(=O)NCCN4CCN(c5ccccc5)CC4)cn3c(=O)c2c1
inactive: SK-MEL-2 melanoma 75.4% | SN12C renal 69.9% | UO-31 renal 50% | TK-10 renal 93.9% | ACHN renal 72.1% | CAKI-1 renal 63.4% | A498 renal 81.8% | CCRF-CEM leukemia 50.7% | MOLT-4 leukemia 38% | RPMI-8226 leukemia 20.5% | OVCAR-8 ovarian 46.8% | SK-OV-3 ovarian 93.4% | IGROV1 ovarian 78.7% | HS 578T breast 59.2% | NCI/ADR-RES ovarian 32.2%

c1ccc2c(c1)Nc1cc3ccccc3cc1N2
inactive: SK-MEL-2 melanoma 84% | SN12C renal 54.6% | UO-31 renal 17.6% | TK-10 renal 93.3% | ACHN renal 27% | CAKI-1 renal 38% | A498 renal 81.9% | CCRF-CEM leukemia 26.5% | MOLT-4 leukemia 20.9% | SR leukemia 29.2% | RPMI-8226 leukemia 18.8% | OVCAR-8 ovarian 29.5% | OVCAR-4 ovarian 32.6% | SK-OV-3 ovarian 63.6% | IGROV1 ovarian 50.6% | NCI/ADR-RES ovarian 30.5%
active: OVCAR-3 ovarian -3.74%

CCC(CCCN(CC)CCc1ccccc1)OC(=O)c1cc(OC)c(OC)c(OC)c1 (stereo not drawn)
inactive: SK-MEL-2 melanoma 95.6% | SN12C renal 90.2% | UO-31 renal 69.8% | TK-10 renal 72.6% | ACHN renal 82.8% | CAKI-1 renal 89.7% | A498 renal 60.2% | CCRF-CEM leukemia 98.6% | MOLT-4 leukemia 87.1% | SR leukemia 78.7% | RPMI-8226 leukemia 85% | OVCAR-8 ovarian 92.2% | OVCAR-5 ovarian 84.8% | OVCAR-4 ovarian 82.6% | SK-OV-3 ovarian 83.5% | IGROV1 ovarian 78.1% | NCI/ADR-RES ovarian 83.3%

O=C(/C=C/c1cccc(Cl)c1)c1ccccc1
7.8% (active) and 11.7% (inactive): SR leukemia
inactive: SK-MEL-2 melanoma 109% and 100% | SN12C renal 92.3% and 81% | UO-31 renal 77.7% and 70% | TK-10 renal 84.8% | ACHN renal 90.7% and 81.5% | CAKI-1 renal 90.8% and 75.4% | A498 renal 79.7% and 102% | CCRF-CEM leukemia 74.1% and 63.7% | MOLT-4 leukemia 90.7% and 86.1% | OVCAR-8 ovarian 88.2% and 79.9% | IGROV1 ovarian 93.7% and 71.8% | HS 578T breast 108% and 107% | NCI/ADR-RES ovarian 105% and 88.8%
active: RPMI-8226 leukemia -30.6% and 0.877%

CC1OC2CC(=O)OC2C2=C1C(=O)c1c(O)cccc1C2=O (stereo not drawn)
active: SK-MEL-2 melanoma -61.2% | SN12C renal -94.9% | UO-31 renal -90.7% | TK-10 renal -96.2% | ACHN renal -97.4% | CAKI-1 renal -82.5% | CCRF-CEM leukemia 0.534% | MOLT-4 leukemia -7.62% | SR leukemia -30% | RPMI-8226 leukemia -9.64% | OVCAR-8 ovarian -14.7% | HS 578T breast 5.97% | NCI/ADR-RES ovarian -6.77%
